# Measurements from PubChem BioAssay.
# Unmarked numbers belong to inactive results. No rule for the calls is given here.
# Biological target: Pantothenate synthetase (Mycobacterium tuberculosis (strain ATCC 25618 / H37Rv)) (UniProt P9WIL5)
# Assay: Recombinant Mtb pantothenate synthetase (PanC) inhibitors, coupled enzyme, confirmatory (AID 375);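 also: 0% = full reaction with vehicle and 100% = no enzyme background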
# Settings: coupled enzyme assay; at 10 µM, active compounds read high
# Sequence of Pantothenate synthetase (Mycobacterium tuberculosis (strain ATCC 25618 / H37Rv)) (P9WIL5 whole entry, looked up): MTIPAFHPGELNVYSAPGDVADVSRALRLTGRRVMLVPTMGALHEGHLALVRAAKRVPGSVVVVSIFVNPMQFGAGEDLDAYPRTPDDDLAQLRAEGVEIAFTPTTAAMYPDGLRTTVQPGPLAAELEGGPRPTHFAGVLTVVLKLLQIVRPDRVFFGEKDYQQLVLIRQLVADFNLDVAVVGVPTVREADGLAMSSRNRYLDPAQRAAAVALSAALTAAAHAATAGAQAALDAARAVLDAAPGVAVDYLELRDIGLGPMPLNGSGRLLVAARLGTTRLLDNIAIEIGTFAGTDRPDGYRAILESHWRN
row,SMILES,inhibition
1,CSc1nc2ccc(Nc3nc(N4CCOCC4)nc(N4CCOCC4)n3)cc2s1,2%
2,CCCCC[C@H](O)/C=C/[C@H]1C=CC(=O)[C@@H]1C/C=C\CCCC(=O)O,0%
3,COc1ccc(C2C3=C(OC(C)=O)c4ccccc4C3=Nc3c2c(=O)n(C)c(=O)n3C)cc1 (stereo not given),2%
4,COc1cccc(N(C(=O)c2ccco2)C(C(=O)NC2CCCC2)c2ccc(N(C)C)cc2)c1 (stereo not given),0%
5,Cc1cc(=O)oc2ccc(OCC(=O)N(Cc3ccc(F)cc3)Cc3ccco3)cc12,0%
6,COc1cc(OC)c(C(=O)Nc2ccc(N(C)C)cc2)cc1OC,4%
7,CCN(CCNC(=O)C1CCN(S(=O)(=O)CC)CC1)c1ccccc1,2%
8,Cc1cc(C(F)(F)F)c2c(C)nn(CCc3nn[nH]n3)c2n1,0%
9,CC1CCCN(C(=O)c2cc(F)c(F)cc2Cl)C1 (stereo not given),0%
10,Cc1cc(C)n2c(SCCN3C(=O)c4ccccc4C3=O)nnc2n1,0%
11,CCOc1ccc(C2CC(c3cccc(OC)c3)Nc3nc(N)nn32)cc1 (stereo not given),0%
12,CCn1cc(C(=O)NCC2CCCO2)c(=O)c2cc(S(=O)(=O)N(C)C3CCCCC3)ccc21 (stereo not given),5%
13,Cc1nnc2c3ccccc3c(-c3ccccc3)nn12,0%
14,Cc1ccc(N(CC(O)CN2CCCC2)S(=O)(=O)c2ccc(C)cc2)cc1 (stereo not given),0%
15,Clc1ccc(C2=Nn3c(nnc3-c3n[nH]c4c3CCC4)SC2)cc1Cl,0%
16,O=C(CSc1nc2[nH]ncc2c(=O)n1-c1ccccc1Br)NCc1ccco1,1%
17,CCOc1ccc(-n2c(=O)cc(N3CCN(c4ccccc4)CC3)[nH]c2=O)cc1,0%
18,CCCC(=O)Nc1ccc(NC(=O)c2cccs2)cn1,5%
19,O=C(CS(=O)(=O)Cc1ccccc1)Nc1nc2ccccc2s1,0%
20,CCOC(=O)Cn1c2c(c(=N)c3ccccc31)CCC2,13%

row,SMILES,inhibition
1,Cc1cc(C)n2nc[n+](C)c2n1,0%
2,O=C(NCc1ccccc1)C1CCN(S(=O)(=O)c2cccc3cccnc23)CC1,0%
3,O=C(OC1CCOC1=O)c1ccc(S(=O)(=O)N2CCCCCC2)cc1 (stereo not given),0%
4,CCNC(=O)Cn1cnc2c1c(=O)n(C)c(=O)n2C,0%
5,COc1cccc(NC(=O)C2CCN(c3ncccn3)CC2)c1,2%
6,Cc1ccc2c(c1)NC(=O)C(CC(=O)NCCCN1CCN(c3cc(Cl)ccc3C)CC1)O2 (stereo not given),1%
7,COC(=O)c1ccccc1NC1c2ccccc2C(=O)N1c1cccnc1 (stereo not given),0%
8,CCN1CCCC1CNCc1ccc(Cl)cc1Cl (stereo not given),0%
9,COc1cccc(-c2nc(CS(=O)(=O)CC(=O)NCc3ccc(Cl)cc3)c(C)o2)c1,0%
10,CC(=O)N1C(=O)C2(Nc3ccccc3N2)c2ccccc21,1%
11,CCCc1cc(=O)oc2c(C)c3occ(C)c3cc12,1%
12,Cc1cc(C)nc(NC2=NCC(=O)N2c2ccccc2Br)n1,0%
13,CC1=C(C(=O)NCc2ccco2)C2(CCC(C)CC2)OC1=O (stereo not given),4%
14,CC(C)(C)SCCNC(=O)COc1ccc(Cl)cc1,0%
15,CCOC(=O)Nc1sc(=S)n(C)c1C,9%
16,CC(C)(C)C(=O)CNS(=O)(=O)c1ccc(S(=O)(=O)NC2CCCC2)cc1,0%
17,CC(=O)NC(Cc1c[nH]c2ccccc12)C(=O)OCC(=O)Nc1cc(C)on1 (stereo not given),0%
18,CCn1c(=O)cc(SCC(=O)Nc2ccc3c(c2)OCO3)c2ccccc21,0%
19,Cn1c(Cc2csc(N)n2)nnc1SCC(=O)NC1CCCCC1,4%
20,O=S(=O)(c1ccc(N2CCN(c3ccc(F)cc3)CC2)cc1)N1CCCC1,0%
